Results taken from PubChem BioAssay (NCATS).
A number with no mark means an inactive call. Calls follow the shape of the dose curve; as a rule, active = well fitted curve in the direction sought with a large enough effect; inconclusive = small, poorly fitted or top-dose-only effect, or another doubt; inactive = no such curve, though single readings can be large; an effect the other way counts as inactive or inconclusive. Inconclusive results are not listed.

Test system: not listed separately
Test: qHTS Counterscreen for compound interference against the NCATS DSHEA and TCM libraries (AID 1919978);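 also: compounds preincubated with 1 µM D-luciferin or buffer before detection reagent; % of control where 0% means no effect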
Conditions: firefly luciferase detection reagent interference, luminescence
Summary of the method: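 With 1 uM D-luciferin or phosphate buffer only, compounds at final 19.5 nM–39.8 uM were incubated for 15 min at room temperature. Luciferase detection reagent was then added, and luminescence was measured after a further 30 min at room temperature.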

| SMILES | max response [%] |
| --- | --- |
| OC[C@H]1O[C@@H](OC[C@H]2O[C@@H](OC/C=C/c3ccccc3)[C@H](O)[C@@H](O)[C@@H]2O)[C@@H](O)[C@@H]1O | -0.863 |
| C[C@@]12CC[C@@H]3[C@@](CC[C@H]4[C@@]3(C)CCC[C@@]4(C)C(=O)O)(CC1=O)C2 | 0.713 |
| CC1CC[C@]2(C(=O)O)CC[C@]3(C(=O)O)C(=CCC4[C@@]5(C)CC[C@H](OC6OC(C)C(O)C(OC7OC(CO)C(O)C(O)C7O)C6O)C(C)(C)C5CC[C@]43C)C2C1C (some centres undefined) | -1.38 |
| CC(C)=CCC[C@](C)(O)[C@H]1CC[C@]2(C)[C@@H]1[C@H](O)CC1[C@@]3(C)CC[C@H](O)C(C)(C)[C@@H]3[C@@H](O[C@@H]3O[C@H](CO)[C@@H](O)[C@H](O)[C@H]3O[C@@H]3O[C@H](CO)[C@@H](O)[C@H](O)[C@H]3O)C[C@]12C (some centres undefined) | -4.33 |
| CC(C)=CCC(O)/C(C)=C/CO[C@@H]1O[C@H](CO)[C@@H](O)[C@H](O)[C@H]1O (some centres undefined) | -4.77 |
| CC(C)=CCC[C@](C)(O[C@@H]1O[C@H](CO[C@@H]2O[C@H](CO)[C@@H](O)[C@H](O)[C@H]2O)[C@@H](O)[C@H](O)[C@H]1O)C1CC[C@]2(C)[C@@H]1[C@H](O)CC1[C@@]3(C)CC[C@H](O[C@@H]4O[C@H](CO)[C@@H](O)[C@H](O)[C@H]4O[C@@H]4O[C@H](CO)[C@@H](O)[C@H](O)[C@H]4O)C(C)(C)[C@@H]3CC[C@]12C (some centres undefined) | -2.77 |

Test system: not listed separately
Test: Dual reporter qHTS for agonist of Pregnane X Receptor (hPXR) against the NCATS DSHEA and TCM libraries: Fluorescence readout (AID 1920058); also: 0% is about no effect
Conditions: PXR dual reporter cells; series mostly up to 22 µM; activation: at the top concentration
Summary of the method: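 Fluorescence read-out for cell viability: CellTiter-Fluor, 1 h at 37 °C, Ex/Em 405/540 nm. This followed ~24 h treatment of hPXR-Luc HepG2 cells with substances in agonist mode.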

| SMILES | activation |
| --- | --- |
| OC[C@H]1O[C@@H](OC[C@H]2O[C@@H](OC/C=C/c3ccccc3)[C@H](O)[C@@H](O)[C@@H]2O)[C@@H](O)[C@@H]1O | 13.5% |
| C[C@@]12CC[C@@H]3[C@@](CC[C@H]4[C@@]3(C)CCC[C@@]4(C)C(=O)O)(CC1=O)C2 | 4.08% [at 40 µM] |
| CC1CC[C@]2(C(=O)O)CC[C@]3(C(=O)O)C(=CCC4[C@@]5(C)CC[C@H](OC6OC(C)C(O)C(OC7OC(CO)C(O)C(O)C7O)C6O)C(C)(C)C5CC[C@]43C)C2C1C (some centres undefined) | -14.7% |
| CC(C)=CCC[C@](C)(O)[C@H]1CC[C@]2(C)[C@@H]1[C@H](O)CC1[C@@]3(C)CC[C@H](O)C(C)(C)[C@@H]3[C@@H](O[C@@H]3O[C@H](CO)[C@@H](O)[C@H](O)[C@H]3O[C@@H]3O[C@H](CO)[C@@H](O)[C@H](O)[C@H]3O)C[C@]12C (some centres undefined) | -12.4% |
| CC(C)=CCC(O)/C(C)=C/CO[C@@H]1O[C@H](CO)[C@@H](O)[C@H](O)[C@H]1O (some centres undefined) | 0.104% [at 40 µM] |
| CC(C)=CCC[C@](C)(O[C@@H]1O[C@H](CO[C@@H]2O[C@H](CO)[C@@H](O)[C@H](O)[C@H]2O)[C@@H](O)[C@H](O)[C@H]1O)C1CC[C@]2(C)[C@@H]1[C@H](O)CC1[C@@]3(C)CC[C@H](O[C@@H]4O[C@H](CO)[C@@H](O)[C@H](O)[C@H]4O[C@@H]4O[C@H](CO)[C@@H](O)[C@H](O)[C@H]4O)C(C)(C)[C@@H]3CC[C@]12C (some centres undefined) | -4.91% [at 8.32 µM] |

Target: Nuclear receptor subfamily 1 group I member 2 (Homo sapiens) (UniProt O75469)
Sequence (O75469 whole entry, looked up): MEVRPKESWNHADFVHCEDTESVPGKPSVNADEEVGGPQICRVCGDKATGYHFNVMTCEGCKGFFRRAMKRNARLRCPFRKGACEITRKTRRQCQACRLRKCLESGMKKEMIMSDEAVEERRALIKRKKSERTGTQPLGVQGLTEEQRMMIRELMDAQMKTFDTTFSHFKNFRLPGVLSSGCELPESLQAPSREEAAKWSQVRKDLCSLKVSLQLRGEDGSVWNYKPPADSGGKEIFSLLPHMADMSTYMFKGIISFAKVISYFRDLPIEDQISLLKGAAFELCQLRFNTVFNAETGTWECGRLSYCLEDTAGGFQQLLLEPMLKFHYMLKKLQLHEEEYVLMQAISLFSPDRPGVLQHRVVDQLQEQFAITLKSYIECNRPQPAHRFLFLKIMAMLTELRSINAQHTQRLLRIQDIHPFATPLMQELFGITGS
Test: Dual reporter qHTS for agonist of Pregnane X Receptor (hPXR) against the NCATS DSHEA and TCM libraries: Luminescence readout (AID 1920059); also: 0% is about no effect
Conditions: hPXR dual reporter cells, luciferase luminescence agonist; series mostly up to 22 µM; activation: at the top concentration
Summary of the method: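 Luminescent PXR reporter read (ONE-Glo) after a CellTiter-Fluor viability read, following 24 h, 37C treatment of HepG2 cells stably carrying hPXR-Luc.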

| SMILES | activation |
| --- | --- |
| OC[C@H]1O[C@@H](OC[C@H]2O[C@@H](OC/C=C/c3ccccc3)[C@H](O)[C@@H](O)[C@@H]2O)[C@@H](O)[C@@H]1O | 0.187% |
| C[C@@]12CC[C@@H]3[C@@](CC[C@H]4[C@@]3(C)CCC[C@@]4(C)C(=O)O)(CC1=O)C2 | 13.2% [at 40 µM] |
| CC1CC[C@]2(C(=O)O)CC[C@]3(C(=O)O)C(=CCC4[C@@]5(C)CC[C@H](OC6OC(C)C(O)C(OC7OC(CO)C(O)C(O)C7O)C6O)C(C)(C)C5CC[C@]43C)C2C1C (some centres undefined) | -5.14% |
| CC(C)=CCC[C@](C)(O)[C@H]1CC[C@]2(C)[C@@H]1[C@H](O)CC1[C@@]3(C)CC[C@H](O)C(C)(C)[C@@H]3[C@@H](O[C@@H]3O[C@H](CO)[C@@H](O)[C@H](O)[C@H]3O[C@@H]3O[C@H](CO)[C@@H](O)[C@H](O)[C@H]3O)C[C@]12C (some centres undefined) | -11.3% |
| CC(C)=CCC(O)/C(C)=C/CO[C@@H]1O[C@H](CO)[C@@H](O)[C@H](O)[C@H]1O (some centres undefined) | 28.2% [at 40 µM] |
| CC(C)=CCC[C@](C)(O[C@@H]1O[C@H](CO[C@@H]2O[C@H](CO)[C@@H](O)[C@H](O)[C@H]2O)[C@@H](O)[C@H](O)[C@H]1O)C1CC[C@]2(C)[C@@H]1[C@H](O)CC1[C@@]3(C)CC[C@H](O[C@@H]4O[C@H](CO)[C@@H](O)[C@H](O)[C@H]4O[C@@H]4O[C@H](CO)[C@@H](O)[C@H](O)[C@H]4O)C(C)(C)[C@@H]3CC[C@]12C (some centres undefined) | 6.01% [at 8.32 µM] |

Target: Nuclear receptor subfamily 1 group I member 2 (Homo sapiens) (UniProt O75469)
Test: Dual reporter qHTS for antagonist of Pregnane X Receptor (hPXR) against the NCATS DSHEA and TCM libraries: Luminescence Readout (AID 1920060);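 also: HepG2 cells carrying hPXR luciferase reporter stimulated with rifampicin at 2 µM; 0% is about no effect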
Conditions: hPXR dual reporter cells, luciferase luminescence, antagonist mode; series mostly up to 22 µM; activity change, negative = inhibition: at the top concentration
From the text: Assay Development and Screening Technology Laboratory (ADST)
National Center for Advancing Translational Sciences (NCATS), Rockville, MD
National Institute of Health (NIH), Bethesda, Maryland
Dietary Supplements and Natural Products have minor oversight of their safety and efficacy. We assembled a collection of Dietary Supplements and Natural Products (DSNP) as well as Traditional Chinese Medicinal (TCM) Plant extracts, which were screened against an in vitro panel of assays, including a liver cytochrome p450 enzyme panel, CAR/PXR signaling pathways, and P-gp transporter assays, to assess their activity. This pipeline facilitated the interrogation of Natural Product-Drug Interaction (NaPDI) through prominent metabolizing pathways. In addition, we compared the activity profiles of the DSNP/TCM substances with those of an approved drug collection. Many of the approved drugs have well-annotated mechanisms of action (MOA) while the MOAs for most of the DSNP and TCM samples remain unknown. Based on the premise that compounds with similar activity profiles tend to share similar targets or MOA, we clustered the library activity profiles to identify overlap with the NCATS Pharmaceutical Collection to predict the MOAs of the DSNP/TCM substances. Overall, we highlight four significant bioactivity profiles (measured by p-values) as examples of this prediction. To assess broad cytotoxicity, we employed screening against a HepG2 cell line. In addition, transporter-mediated drug interactions are utilized in the characterization of DDIs using a P-glycoprotein (P-gp) assays. To profile potential P-gp activity, a differential cell viability was measured against two cell lines: a parental KB-3-1 human cervical adenocarcinoma cell line and the drug-resistant subline KB-8-5-11 that overexpresses P-gp.
To this end, we profiled both collections for potential CAR and/or PXR activity, employing a previously published 1536-well qHTS assay.
[1] Lee TD, et al. A High-Throughput Screen of a Library of Therapeutics Identifies Cytotoxic Substrates of P-glycoprotein. Mol Pharmacol. Nov 2019;96(5):629-640. doi:10.1124/mol.119.115964
For PXR luciferase reporter gene assays, we used hPXR-LucHepG2cells provided by Dr. Taosheng Chen (Department of Chemical Biology and Therapeutics, St. Jude Children's Research Hospital). Cells were cultured in EMEM supplemented with 10% fetal bovine serum, 100U/mL penicillin and 100ug/mL streptomycin, and 500ug/mL of geneticin.
PROTOCOL TABLE (as described by Inglese J, Shamu CE and Guy RK. 2007)
SEQUENCE No. (e.g., 1, 2, 3, etc.); PARAMETER (e.g., Cells, Incubation, Reagent, etc.); VALUE; DESCRIPTION.
1; Cells; 5 uL; hPXR-LucHepG2; white solid-bottom Greiner plate.
2; Incubation; 5h; 37C, 95% humidity, 5% CO2
3; Compounds and control; 23 nL; Kalypsis pintool (Wako USA).
4; Reagent; 1uL; rifampicin (RIF) in the antagonist mode.
6; Reagent; 1 uL; CellTiter-Fluor detection reagent.
7; Incubation; 1 hr; 37C, 5% CO2.
8; Read; Fluorescence; ViewLux plate reader.
9; Reagent; 4 uL; ONE-Glo Luciferase detection reagent.
10; Incubation; 30 min; room temperature.
11; Read; Luminescence; ViewLux plate reader.
NOTES (numbers refer to Sequence numbers above)
1. Briefly, 5uL of hPXR-LucHepG2 cells in phenol red-free DMEM containing 5% charcoal-stripped FBS, 1 mM sodium pyruvate (Invitrogen), 2 mM L-glutamine (Invitrogen), and 100 U/mL penicillin and 100ug/mL streptomycin were dispensed using a BioRAPTR FRD at 4 x 10^5cells/mL (2000cells/well) in tissue culture-treated 1536-well white assay plates (GreinerBio-One).
2. Plates were incubated for 5h at 37C, 95% humidity, and 5% CO2 to allow for cell attachment.
3. Compounds (final concentration for most substances ranged from 15.6 nM to 45.9uM), positive SPA70 (final concentration range of 2.8 nM to 92uM for the antagonist mode), and cytotoxicity control tetraoctyl ammonium bromide (final concentration of 92uM) were transferred (23 nL) via pintool (Wako Automation).
4-5. […]

| SMILES | activity change, negative = inhibition |
| --- | --- |
| OC[C@H]1O[C@@H](OC[C@H]2O[C@@H](OC/C=C/c3ccccc3)[C@H](O)[C@@H](O)[C@@H]2O)[C@@H](O)[C@@H]1O | -25.4% |
| C[C@@]12CC[C@@H]3[C@@](CC[C@H]4[C@@]3(C)CCC[C@@]4(C)C(=O)O)(CC1=O)C2 | 11.6% [at 40 µM] |
| CC1CC[C@]2(C(=O)O)CC[C@]3(C(=O)O)C(=CCC4[C@@]5(C)CC[C@H](OC6OC(C)C(O)C(OC7OC(CO)C(O)C(O)C7O)C6O)C(C)(C)C5CC[C@]43C)C2C1C (some centres undefined) | -19.4% |
| CC(C)=CCC[C@](C)(O)[C@H]1CC[C@]2(C)[C@@H]1[C@H](O)CC1[C@@]3(C)CC[C@H](O)C(C)(C)[C@@H]3[C@@H](O[C@@H]3O[C@H](CO)[C@@H](O)[C@H](O)[C@H]3O[C@@H]3O[C@H](CO)[C@@H](O)[C@H](O)[C@H]3O)C[C@]12C (some centres undefined) | -22.3% |
| CC(C)=CCC(O)/C(C)=C/CO[C@@H]1O[C@H](CO)[C@@H](O)[C@H](O)[C@H]1O (some centres undefined) | -9.86% [at 40 µM] |
| CC(C)=CCC[C@](C)(O[C@@H]1O[C@H](CO[C@@H]2O[C@H](CO)[C@@H](O)[C@H](O)[C@H]2O)[C@@H](O)[C@H](O)[C@H]1O)C1CC[C@]2(C)[C@@H]1[C@H](O)CC1[C@@]3(C)CC[C@H](O[C@@H]4O[C@H](CO)[C@@H](O)[C@H](O)[C@H]4O[C@@H]4O[C@H](CO)[C@@H](O)[C@H](O)[C@H]4O)C(C)(C)[C@@H]3CC[C@]12C (some centres undefined) | -31.6% [at 8.32 µM] |
